Data published in a collection of fitness landscapes (doi:10.1126/science.1257360).
Over roughly 140,000 sequences, “enrichment ratio after two sorts for PhoP signalling” has its median near 0; the highest 2% begin near 11. The list comes from a sample in which the highest values are over-represented; it also holds similar and randomly drawn sequences.

B1: PhoQ; a variant is named by its letters at X, in order, P23837 (parent)
chain: MKKLLRLFFPLSLRVRFLLATAAVVLVLSLAYGMVALIGYSVSFDKTTFRLLRGESNLFYTLAKWENNKLHVELPENIDKQSPTMTLIYDENGQLLWAQRDVPWLMKMIQPDWLKSNGFHEIEADVNDTSLLLSGDHSIQQQLQEVREDDDDAEMTHSVAVNVYPATSRMPKLTIVVVDTIPVELKSSYMVWSWFIYVLSANLLLVIPLLWVAAWWSLRPIEALAKEVRELEEHNRELLNPATTRELTSLVRNLNRLLKSERERYDKYRTTLTDLTHSLKTPLXXLQXXLRSLRSEKMSVSDAEPVMLEQISRISQQIGYYLHRASMRGGTLLSRELHPVAPLLDNLTSALNKVYQRKGVNISLDISPEISFVGEQNDFVEVMGNVLDNACKYCLEFVEISARQTDEHLYIVVEDDGPGIPLSKREVIFDRGQRVDTLRPGQGVGLAVAREITEQYEGKIVAGESMLGGARMEVIFGRQHSAPKDE

Variants of: B1
Test: enrichment ratio after two sorts for PhoP signalling (ratio (wild type AVST 3.29)); higher = more functional
Details: with PhoP (E. coli)

MMHM and SCKK cannot be ordered by enrichment ratio: ≤ 0.25 for the first, ≤ 0.25 for the second.

TYID and LNTD cannot be ordered by enrichment ratio: ≤ 0.25 for the first, ≤ 0.25 for the second.

IKRA and QRQH cannot be ordered by enrichment ratio: ≤ 0.25 for the first, ≤ 0.25 for the second.

NYNA and MFGV cannot be ordered by enrichment ratio: ≤ 0.25 for the first, ≤ 0.25 for the second.

NEWC and NRWC cannot be ordered by enrichment ratio: ≤ 0.25 for the first, ≤ 0.25 for the second.

First: TEWC
Second: HPWC
The enrichment ratio of the first is higher: 33.2 for the first, ≤ 0.25 for the second.

Compared with MNWC, LNWC is lower in enrichment ratio: 11.8 for the first, ≤ 0.25 for the second.

First: NQWC
Second: TQWC
The enrichment ratio of the first is lower: ≤ 0.25 for the first, 29.7 for the second.

TNWC and FYWP cannot be ordered by enrichment ratio: ≤ 0.25 for the first, ≤ 0.25 for the second.

Compared with RAPP, TIYT is higher in enrichment ratio: ≤ 0.25 for the first, 2.66 for the second.

HIYY and IYRV cannot be ordered by enrichment ratio: ≤ 0.25 for the first, ≤ 0.25 for the second.

First: SKMA
Second: WRFK
The enrichment ratio of the first is higher: 3.27 for the first, ≤ 0.25 for the second.

DFPC and YMWR cannot be ordered by enrichment ratio: ≤ 0.25 for the first, ≤ 0.25 for the second.

QPAI and YTAI cannot be ordered by enrichment ratio: ≤ 0.25 for the first, ≤ 0.25 for the second.

TPAI and MKAI cannot be ordered by enrichment ratio: ≤ 0.25 for the first, ≤ 0.25 for the second.

Compared with QAAI, MTAI is higher in enrichment ratio: 12.7 for the first, 17.8 for the second.

GKTK and YGMR cannot be ordered by enrichment ratio: ≤ 0.25 for the first, ≤ 0.25 for the second.

First: ACFV
Second: HMTM
The enrichment ratio of the first is lower: ≤ 0.25 for the first, 11.7 for the second.

First: IALM
Second: FCLM
The enrichment ratio of the first is lower: 6.67 for the first, 12.7 for the second.

Compared with YCWM, YCLM is higher in enrichment ratio: ≤ 0.25 for the first, 14.9 for the second.

Going from ISWM to FVLM, the enrichment ratio rises from ≤ 0.25 to 8.14.

HMGM and YYLM cannot be ordered by enrichment ratio: ≤ 0.25 for the first, ≤ 0.25 for the second.

Going from ISLM to KCLM, the enrichment ratio falls from 12.9 to ≤ 0.25.

HMPM and QYLA cannot be ordered by enrichment ratio: ≤ 0.25 for the first, ≤ 0.25 for the second.

RGIA and WTPQ cannot be ordered by enrichment ratio: ≤ 0.25 for the first, ≤ 0.25 for the second.

First: MDVM
Second: PTAN
The enrichment ratio of the first is higher: 8.67 for the first, ≤ 0.25 for the second.

QCEP and CALR cannot be ordered by enrichment ratio: ≤ 0.25 for the first, ≤ 0.25 for the second.

WMFY and IQQW cannot be ordered by enrichment ratio: ≤ 0.25 for the first, ≤ 0.25 for the second.

VWEW and HMQF cannot be ordered by enrichment ratio: ≤ 0.25 for the first, ≤ 0.25 for the second.

YSKM and WFWG cannot be ordered by enrichment ratio: ≤ 0.25 for the first, ≤ 0.25 for the second.

Compared with GVAV, FQLM is higher in enrichment ratio: ≤ 0.25 for the first, 1.74 for the second.

First: HSLA
Second: TSLM
The enrichment ratio of the first is lower: ≤ 0.25 for the first, 16.7 for the second.

Compared with HSLM, HSFM is lower in enrichment ratio: 22.1 for the first, ≤ 0.25 for the second.

Compared with SSLM, FSLM is higher in enrichment ratio: 17.1 for the first, 19.2 for the second.

Compared with NSLM, SYLM is lower in enrichment ratio: 7.81 for the first, ≤ 0.25 for the second.

KSLM and FFLM cannot be ordered by enrichment ratio: ≤ 0.25 for the first, ≤ 0.25 for the second.

QNNM and YPIG cannot be ordered by enrichment ratio: ≤ 0.25 for the first, ≤ 0.25 for the second.

PMYL and WVSG cannot be ordered by enrichment ratio: ≤ 0.25 for the first, ≤ 0.25 for the second.

GGKL and LPCH cannot be ordered by enrichment ratio: ≤ 0.25 for the first, ≤ 0.25 for the second.

Going from RYCQ to HSTM, the enrichment ratio rises from ≤ 0.25 to 13.1.

First: HSWM
Second: MALM
The enrichment ratio of the first is lower: ≤ 0.25 for the first, 9.02 for the second.

Going from FALM to HSCK, the enrichment ratio falls from 17 to ≤ 0.25.

Compared with FAPM, AEWY is higher in enrichment ratio: 0.451 for the first, 6.65 for the second.

FPSQ and YFHS cannot be ordered by enrichment ratio: ≤ 0.25 for the first, ≤ 0.25 for the second.

HESK and QHDK cannot be ordered by enrichment ratio: ≤ 0.25 for the first, ≤ 0.25 for the second.

QHRM and PHDG cannot be ordered by enrichment ratio: ≤ 0.25 for the first, ≤ 0.25 for the second.

Compared with QHDA, THDI is lower in enrichment ratio: 10.1 for the first, ≤ 0.25 for the second.

Going from QHDI to QHDM, the enrichment ratio falls from 19.6 to 19.5.

Compared with QHDS, QHDG is higher in enrichment ratio: 29.2 for the first, 110 for the second.

NHDI and THDG cannot be ordered by enrichment ratio: ≤ 0.25 for the first, ≤ 0.25 for the second.

QHGM and LMVM cannot be ordered by enrichment ratio: ≤ 0.25 for the first, ≤ 0.25 for the second.

EFMR and LCAK cannot be ordered by enrichment ratio: ≤ 0.25 for the first, ≤ 0.25 for the second.

First: IKYG
Second: AISC
The enrichment ratio of the first is lower: ≤ 0.25 for the first, 9.79 for the second.

SAFV and AGNI cannot be ordered by enrichment ratio: ≤ 0.25 for the first, ≤ 0.25 for the second.

First: PWYG
Second: WQLM
The enrichment ratio of the first is lower: ≤ 0.25 for the first, 15.8 for the second.

YQLA and WILM cannot be ordered by enrichment ratio: ≤ 0.25 for the first, ≤ 0.25 for the second.

First: WELF
Second: YQLM
The enrichment ratio of the first is lower: ≤ 0.25 for the first, 17.7 for the second.

YQWM and WFLM cannot be ordered by enrichment ratio: ≤ 0.25 for the first, ≤ 0.25 for the second.

YQNY and YQNS cannot be ordered by enrichment ratio: ≤ 0.25 for the first, ≤ 0.25 for the second.

Going from YQNA to WEGM, the enrichment ratio falls from 14.6 to ≤ 0.25.

First: WELM
Second: QISH
The enrichment ratio of the first is higher: 17.4 for the first, 7.86 for the second.

Going from FCVP to NSRA, the enrichment ratio rises from ≤ 0.25 to 0.539.

NGWY and VQWA cannot be ordered by enrichment ratio: ≤ 0.25 for the first, ≤ 0.25 for the second.

First: NQLM
Second: KYLM
The enrichment ratio of the first is higher: 6.38 for the first, ≤ 0.25 for the second.

EQLM and DPLM cannot be ordered by enrichment ratio: ≤ 0.25 for the first, ≤ 0.25 for the second.

Going from TQLM to SQLM, the enrichment ratio falls from 22.7 to 21.3.

MPQH and KFKS cannot be ordered by enrichment ratio: ≤ 0.25 for the first, ≤ 0.25 for the second.

TDIN and LAGL cannot be ordered by enrichment ratio: ≤ 0.25 for the first, ≤ 0.25 for the second.

SWST and DQAN cannot be ordered by enrichment ratio: ≤ 0.25 for the first, ≤ 0.25 for the second.

Going from AMCY to NMCY, the enrichment ratio falls from 25.2 to ≤ 0.25.

Going from VLCY to THCY, the enrichment ratio rises from ≤ 0.25 to 1.87.

First: NHCY
Second: AHCY
The enrichment ratio of the first is lower: ≤ 0.25 for the first, 12.7 for the second.

First: SYHH
Second: IIEM
The enrichment ratio of the first is higher: 0.299 for the first, ≤ 0.25 for the second.

KTPQ and MTSW cannot be ordered by enrichment ratio: ≤ 0.25 for the first, ≤ 0.25 for the second.

Going from AFMG to AFCG, the enrichment ratio falls from 19.5 to 11.4.

Compared with AFCI, AFVG is higher in enrichment ratio: ≤ 0.25 for the first, 4.66 for the second.

AFCE and AFAG cannot be ordered by enrichment ratio: ≤ 0.25 for the first, ≤ 0.25 for the second.
